Assay results from PubChem BioAssay (NCI).
This is part of a sample that, as a whole, favours compounds with a hit. Of some 83,000 tested, about 20% had one in any assay.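 Values shown are percent growth following 48 h exposure of cells in 96-well plates to a single concentration of compound; below 10 was considered active.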 Calls of active or inactive are those of the source.

What was measured:
Assay in all cases: NCI-60 one-dose screen, 48 h (100 = growth as untreated, 0 = no growth, -100 = all killed)
[1] = test system: DU-145 prostate; settings: 10 µM unless noted
[2] = test system: K-562 leukemia; settings: 10 µM unless noted
[3] = test system: MALME-3M melanoma; settings: 10 µM unless noted
[4] = test system: MDA-MB-231 breast; settings: 10 µM unless noted
[5] = test system: RXF 393 renal; settings: 10 µM unless noted
[6] = test system: SF-268 CNS; settings: 10 µM unless noted
[7] = test system: SF-295 CNS; settings: 10 µM unless noted
[8] = test system: SF-539 CNS; settings: 10 µM unless noted
[9] = test system: UACC-257 melanoma; settings: 10 µM unless noted
[10] = test system: M14 melanoma; settings: 10 µM unless noted
[11] = test system: HCT-15 colon; settings: 10 µM unless noted
[12] = test system: HT29 colon; settings: 10 µM unless noted
[13] = test system: SNB-19 CNS; settings: 10 µM unless noted
[14] = test system: U251 CNS; settings: 10 µM unless noted
[15] = test system: PC-3 prostate; settings: 10 µM unless noted
[16] = test system: UACC-62 melanoma; settings: 10 µM unless noted
[17] = test system: LOX IMVI melanoma; settings: 10 µM unless noted
[18] = test system: SK-MEL-28 melanoma; settings: 10 µM unless noted
[19] = test system: SK-MEL-5 melanoma; settings: 10 µM unless noted
[20] = test system: SNB-75 CNS; settings: 10 µM

Measured: growth

O=C1/C(=C/c2ccccc2)Oc2ccc(O)c(I)c21
inactive: [1] 111% | [2] 99.5% | [3] 101% | [4] 81% | [5] 108% | [6] 82.6% | [7] 104% | [8] 87.7% | [9] 96.6% | [10] 98.5% | [11] 94.5% | [12] 105% | [13] 99.1% | [14] 93% | [15] 89.6% | [16] 86.1% | [17] 93.8% | [18] 112%

COc1cc(C(=O)/C=C/c2ccc3nc(-c4cc(F)cc(F)c4)sc3c2)cc(OC)c1OC
inactive: [1] 112% | [2] 100% | [3] 86.6% | [4] 84.2% | [5] 110% | [6] 97.3% | [7] 94.2% | [8] 92.4% | [9] 103% | [10] 97.1% | [11] 99.5% | [12] 95.9% | [13] 98.3% | [14] 92.5% | [15] 95.1% | [16] 95.6% | [17] 94.9% | [18] 106%

COc1ccc(C(=O)N2NC(=O)/C(=C/c3ccc(Br)cc3)N=C2c2ccccc2)cc1
inactive: [1] 102% | [2] 81.8% | [3] 90.3% | [4] 83.3% | [5] 99.9% | [6] 89.8% | [7] 92.7% | [8] 76.8% | [9] 95.5% | [10] 79.2% | [11] 94.8% | [12] 93.2% | [13] 87.4% | [14] 72.9% | [19] 93.8% | [16] 68.3% | [17] 87.9% | [18] 94.5%

COc1ccc(Nc2nn3c(C)cc(C)nc3c2C(=O)Nc2ccc(C)cc2)c(OC)c1
inactive: [1] 113% | [2] 108% | [3] 124% | [4] 108% | [5] 107% | [6] 100% | [7] 107% | [8] 102% | [9] 98.6% | [10] 101% | [11] 101% | [12] 101% | [13] 101% | [14] 94.8% | [15] 98.8% | [16] 93% | [17] 109% | [18] 94.4%

O=S(=O)(CC(O)(c1ccccc1)c1ccccc1)CC(O)(c1ccccc1)c1ccccc1
active: [8] 2.42%
inactive: [1] 74.6% | [2] 75.8% | [3] 61.8% | [4] 71.2% | [5] 93.4% | [6] 85.3% | [7] 74.8% | [9] 102% | [10] 95.2% | [11] 96.4% | [20] 58.4% | [13] 83.2% | [14] 70.7% | [15] 80.4% | [19] 88.6% | [16] 93.7% | [17] 76% | [18] 86%

CN1C(=O)N(C)C2C1NN=c1s/c(=C\C=C\c3ccccc3)c(=O)n12 (configuration not stated)
inactive: [1] 69.3% | [2] 20.6% | [3] 62.6% | [4] 65% | [5] 77.7% | [6] 67.2% | [7] 45.7% | [8] 54.8% | [9] 73.4% | [10] 41.5% | [11] 32.4% | [12] 20.7% | [13] 57.9% | [14] 63.7% | [16] 43.6% | [17] 46.4% | [18] 68.4%

C=C[C@@H]1C[C@@H]2Cc3ccccc3N1O2
inactive: [1] 120% | [2] 54.3% | [3] 125% | [4] 106% | [5] 119% | [6] 116% | [7] 99.8% | [8] 103% | [9] 97.7% | [10] 102% | [11] 107% | [20] 102% | [13] 109% | [14] 101% | [15] 116% | [19] 107% | [16] 101% | [17] 104% | [18] 109%

COc1ccc(C(=O)c2cc(OC)c3c(c2)OCO3)cc1O
active: [1] -2.4% | [5] -4.75% | [8] 6.91% | [19] -52%
inactive: [2] 14.8% | [3] 50.7% | [4] 16.4% | [6] 27.6% | [7] 15.5% | [9] 65.6% | [10] 14.2% | [11] 19.1% | [20] 30.6% | [13] 41% | [14] 27.9% | [15] 29.4% | [16] 43.6% | [17] 26.7% | [18] 65.6%

COc1ccc(S(=O)(=O)n2cc(C(=O)C(=O)Nc3ccncc3)c3ccccc32)cc1F
inactive: [1] 86.4% | [2] 58.8% | [3] 76.4% | [4] 57.1% | [5] 90.9% | [6] 81.7% | [7] 43.2% | [8] 69.1% | [9] 105% | [10] 93.2% | [11] 84.2% | [12] 83.9% | [13] 78.9% | [14] 77.4% | [19] 73.5% | [16] 65.5% | [17] 70.2% | [18] 92.2%

COc1cc(C2C3=C(COC3=O)Nc3cc4c(cc32)OCO4)cc2c1OCO2 (configuration not stated)
active: [1] -19.5% | [2] 7.92% | [7] 5.02% | [8] -0.0643% | [10] 5.48% | [11] 9.19% | [19] -60.6%
inactive: [3] 53.8% | [4] 11.1% | [5] 18.5% | [6] 20.1% | [9] 65.1% | [20] 42.2% | [13] 31% | [14] 18.5% | [15] 24% | [16] 41.3% | [17] 16% | [18] 65.3%

CC1CCC(C)N(C)C1 (configuration not stated)
inactive: [1] 122% | [2] 98.9% | [3] 101% | [4] 98.2% | [5] 100% | [6] 108% | [7] 116% | [8] 103% | [9] 105% | [10] 96.8% | [11] 117% | [20] 89.7% | [13] 98.6% | [14] 107% | [15] 87.5% | [19] 107% | [16] 99.7% | [17] 95.9% | [18] 107%
